The supplement of paper PMC7595190

Tested on: MV4-11
Assay: CellTox Green cytotoxicity fluorescence relative to DMSO vehicle (fold of vehicle RFU); higher = more cell death (loss of membrane integrity), active = 2 or more
Protocol: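 Paediatric AML cell lines (MV4-11, CMK, Kasumi-1; 4x10^4 cells/well, 96-well) treated with single compounds from the Selleckchem apoptosis library at 0.01, 0.1 and 1 µM. Cytotoxicity was read with CellTox Green (RFU, Ex 485/Em 520) at 24, 48 and 72 h and normalised to the 0.1% DMSO vehicle. Normalised RFU >= 2 was taken as a successful, cell-killing treatment.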

Measured: CellTox Green cytotoxicity fluorescence

CN[C@@H](C)C(=O)N[C@H](C(=O)N1CCC[C@H]1C(=O)Nc1snnc1-c1ccccc1)C1CCCCC1
inactive: 0.01 µM, 24 h 1.01 | 0.01 µM, 48 h 0.97 | 0.01 µM, 72 h 0.974 | 0.1 µM, 24 h 0.988 | 0.1 µM, 48 h 0.993 | 0.1 µM, 72 h 1 | 1 µM, 24 h 1.01 | 1 µM, 48 h 1.03 | 1 µM, 72 h 1.04

COc1cc(C(=O)O)ccc1NC(=O)[C@@H]1N[C@@H](CC(C)(C)C)[C@](C#N)(c2ccc(Cl)cc2F)[C@H]1c1cccc(Cl)c1F [Idasanutlin]
inactive: 0.01 µM, 24 h 0.983 | 0.01 µM, 48 h 0.967 | 0.01 µM, 72 h 0.97 | 0.1 µM, 24 h 0.971 | 0.1 µM, 48 h 0.958 | 0.1 µM, 72 h 0.972 | 1 µM, 24 h 0.967 | 1 µM, 48 h 1.03 | 1 µM, 72 h 1.1

O=C(O)CSc1cc(NS(=O)(=O)c2ccc(Br)cc2)c2ccccc2c1O
inactive: 0.01 µM, 24 h 0.99 | 0.01 µM, 48 h 0.983 | 0.01 µM, 72 h 0.99 | 0.1 µM, 24 h 0.988 | 0.1 µM, 48 h 0.985 | 0.1 µM, 72 h 0.989 | 1 µM, 24 h 0.983 | 1 µM, 48 h 0.997 | 1 µM, 72 h 1.03

CC[C@H](NC(=O)[C@H](C)NC)C(=O)N1C[C@@H](O)C[C@H]1Cc1c(-c2[nH]c3cc(F)ccc3c2C[C@@H]2C[C@H](O)CN2C(=O)[C@H](CC)NC(=O)[C@H](C)NC)[nH]c2cc(F)ccc12 [Birinapant]
inactive: 0.01 µM, 24 h 0.987 | 0.01 µM, 48 h 0.989 | 0.01 µM, 72 h 1 | 0.1 µM, 24 h 0.988 | 0.1 µM, 48 h 1.04 | 0.1 µM, 72 h 1.08 | 1 µM, 24 h 1.03 | 1 µM, 48 h 1.2 | 1 µM, 72 h 1.32
